The values that follow come from ChEMBL document CHEMBL4513216, “Probing the Open Global Health Chemical Diversity Library for Multistage-Active Starting Points for Next-Generation Antimalarials” (ACS Infect Dis, 2020).

Among all 68,000 compounds or so, about 2,700 (4%) showed an effect of 50% or more. The sample as a whole holds a higher share of strong results than the screen did.

In this assay the test system is Plasmodium berghei. In words: Screen against P. berghei liver stage (PbLuc), transformed with Luciferase, at 2uM. It counts as functional, HepG2. Particulars: tested at 2 uM.
On to `Cc1cc(Cc2ccccc2)cc(C2CCCNC2)n1` (stereo not drawn), for which the INHIBITION is given as -24.98%.

Consider `NC(=O)CCn1cc(CNCc2csc(N)n2)c2ccccc21`, for which the INHIBITION is given as 72.49%.

On to `CC(C)(C)c1coc([C@@H]2COCCN2Cc2c[nH]c3ccccc23)n1`, for which the INHIBITION came to 27.44%.

`Fc1cnc(N2C[C@@H]3C[C@@H](c4nc(C5CC5)cs4)O[C@@H]3C2)nc1`: the INHIBITION is given as 3.53%.

As for `COc1ccccc1CC(=O)NC(C)c1nc2cccnc2n1C(C)C` (stereo not drawn), the INHIBITION is 24.44%.

`COc1ccc(CC(=O)N2CCCN(c3ccc(C#N)cc3)CC2)cc1`: the INHIBITION was found to be -28.34%.

`c1csc(-c2noc(C3CN(Cc4ccc5c(c4)CCO5)C3)n2)c1`: the INHIBITION is recorded as 35.6%.

As for `COc1ccccc1C1=NOC(CC2(C(=O)NCCO)CCOCC2)C1` (stereo not drawn), the INHIBITION is given as -39.01%.

On to `Cc1cc(C(=O)N2CCCC2c2nc(O)cc(C(C)C)n2)on1` (stereo not drawn), for which the INHIBITION is 12.21%.

With `Fc1cc(Cl)cnc1N1CCCC(c2nccn2Cc2ccncc2)C1` (stereo not drawn), the INHIBITION is 17.69%.

`COc1cc2c(cc1CN1CCn3c(CO)nnc3C1)CCC2`: the INHIBITION worked out at 16.14%.

`Cc1nnc(CN(Cc2ccc(Cl)c(Cl)c2)C(C)C)o1`: the INHIBITION is listed as 55.36%.

Turning to `CC(C(=O)Nc1cccc(F)c1)N(C)CCN1CCOCC1` (stereo not drawn), the INHIBITION is listed as 57.23%.

As to `Cc1ncsc1CCN(C)Cc1ccc(Br)o1`, the INHIBITION was 34.18%.

For the molecule `CN(Cc1ncnn1C)c1ccnc(Cc2ccccc2)n1`, the INHIBITION was 26.49%.

Consider `COc1cccc(N2CC3(CCN(c4ccncn4)C3)CC2=O)c1` (stereo not drawn), for which the INHIBITION is reported as 13.38%.

As to `CCCN1CCC(c2cc(CCOc3ccc(C(F)(F)F)cc3)[nH]n2)C1` (stereo not drawn), the INHIBITION is recorded as 27.53%.

Take `COCCOCC(=O)N1C[C@@H]2CC[C@H](Oc3cccc(F)c3)[C@@H]2C1`: the INHIBITION is 24.06%.

Take `CCCc1nc(C)cc(NCc2ccc(S(N)(=O)=O)cc2)n1`: the INHIBITION is reported as -16%.

Consider `CCNc1c(NC(=O)NCCOC)c(=O)oc2ccccc12`, for which the INHIBITION is reported as -25.41%.

Take `Cc1ccc(C(=O)N2CCC3(CCC(=O)N(CC(C)O)C3)CC2)c(O)c1` (stereo not drawn): the INHIBITION was -0.85%.

Regarding `Cc1ccc(CN2C[C@@H]3C[C@H](C(=O)NCC4CC4)N(C)[C@@H]3C2)o1`, the INHIBITION is recorded as 21.06%.

With `Cc1nccc(NCc2cc3n(n2)CCCN(C(=O)C2CCC2)C3)n1`, the INHIBITION turned out to be 55.7%.

Consider `Cc1cnc(CNC(=O)[C@@]23CCO[C@@H]2CCN(C2CCCC2)C3)cn1`, for which the INHIBITION is given as -7.71%.

For the molecule `CC(C(=O)Nc1ccc(N2CCOCC2)nc1)n1cncn1` (stereo not drawn), the INHIBITION is 43.32%.

As for `CN(C)CCOCC1CN(Cc2ccncc2)Cc2nnn(C)c21` (stereo not drawn), the INHIBITION is on record as 7.1%.

Turning to `CCOC(=O)C(C)Nc1cccc(COCc2ccco2)c1` (stereo not drawn), the INHIBITION is -5.44%.

Consider `O=C(c1cc(CC2(NC3CCCCC3)COC2)no1)N1CCCCC1`, for which the INHIBITION came out at 10.08%.

Consider `COc1cccc(C(=O)N2CCN(C(=O)CCn3ccnc3)CC2)c1`, for which the INHIBITION is listed as -14.71%.

As for `Cn1cc(C(O)CNC(=O)c2cc(Br)ccc2Cl)cn1` (stereo not drawn), the INHIBITION is 20.29%.

For the molecule `Cc1nc(CN2CCC23CCN(C(=O)c2ccco2)CC3)cs1`, the INHIBITION came out at 30.15%.

For the molecule `O=C(NCCO)c1coc(Cn2cnc3ccccc32)n1`, the INHIBITION was determined as 5.82%.

On to `Cc1cnn(CC2CN(c3nnc(C)c(C)c3C#N)CCO2)c1` (stereo not drawn), for which the INHIBITION came out at 54.2%.

In the case of `CCn1cc(CNc2ccc(F)c(N3CCCS3(=O)=O)c2)cn1`, the INHIBITION is 67.51%.

Turning to `Cc1cnc(C2(C)CCN(Cc3csc(C)n3)CC2)s1`, the INHIBITION was 19.47%.

Consider `CSC1(CNC(=O)NCc2sccc2C)CCOCC1`, for which the INHIBITION is recorded as 13.58%.

With `O=C(c1cscn1)N1C[C@H]2CCCC(OCc3cccnc3)[C@H]2C1` (stereo partly drawn), the INHIBITION worked out at -16.41%.

As to `Cc1cn2c(n1)CCC(NC(=O)CCOc1cccc(F)c1)C2` (stereo not drawn), the INHIBITION came to -34.22%.

On to `CC(C)c1nnc(CN(C)Cc2ccccc2-c2ccccc2)o1`, for which the INHIBITION came to 20.63%.

Regarding `CC(O)CN1CCN(C(=O)c2ccn(-c3cccc(Cl)c3)n2)CC1` (stereo not drawn), the INHIBITION is reported as -42.32%.

For the molecule `CC(NC(N)=O)C(=O)N1CCCN(Cc2nccn2C(C)C)CC1` (stereo not drawn), the INHIBITION stood at -7.5%.

In the case of `COc1ccc2c(C)c(C(=O)NC3CCOCC3)oc2c1`, the INHIBITION was -8.3%.

In the case of `O=C1CC[C@@H](C(=O)N2CCc3[nH]nc(COc4cccc(Cl)c4)c3C2)N1`, the INHIBITION stood at 51.85%.

On to `CN(C)c1ncccc1CNC(=O)N1CCCC1c1ccsc1` (stereo not drawn), for which the INHIBITION is given as 43.93%.

With `CCOc1ccc(Br)cc1-c1cc(N)[nH]n1`, the INHIBITION is reported as 9.66%.

`CC[C@@H]1N(Cc2nccs2)CCC[C@]12CCC(=O)N2C`: the INHIBITION was 45.22%.

As for `Cc1nc(CCNC(=O)NCc2cccc(N(C)C)n2)cs1`, the INHIBITION was 53.45%.

As to `CSCCc1n[nH]c2c1CN(S(=O)(=O)c1c(C)nn(C)c1C)CC2`, the INHIBITION worked out at 59.8%.

Regarding `CS(=O)(=O)c1cccc(S(=O)(=O)NC(=O)CC2CCCC2)c1`, the INHIBITION was found to be 63.54%.

Turning to `CCN(C)C[C@@H]1CN(S(=O)(=O)c2cccc(Cl)c2)C[C@@H]1CO`, the INHIBITION is 55.36%.

Consider `CCN1CCCC1CNC(=O)CCc1cccs1` (stereo not drawn), for which the INHIBITION turned out to be 9.27%.

As to `CCN1C(=O)CCC12CCCN(Cc1nccs1)CC2` (stereo not drawn), the INHIBITION is given as -23.02%.

Turning to `OCC(CO)Nc1nc(C(F)F)nc2ccccc12`, the INHIBITION came out at -11.32%.
